Compound activity (PubChem BioAssay)
Most compounds without a hit are left out; they make up all but 4.5% or so of the library.
697 NFkB inh: inhibitors of the PMA/ionomycin-induced NF-kB reporter in 697 B cells | 697 B-cell NF-kB luciferase reporter, 16 h | inhibition, % at 4 µM | hit rate 0.33% among 330,000 | AID 435022; in the data active = inhibition above about 35%
CSC inhib: cancer stem cell inhibition; inhibition, % at 7.5 µM; AID 2717; cancer stem cell-like cells viability, luminescence; hit rate 1.1% among 300,000; in the data active = inhibition above about 75%; tested in HMLE shEcad cells
Jurkat NFkB inh: inhibitors of the PMA/ionomycin-induced NF-kB reporter in Jurkat cells | PMA/ionomycin-induced NF-kB luciferase reporter, luminescence | inhibition, % at 4 µM | hit rate 0.53% among 330,000; in the data active = inhibition above about 50%
Mdm2 MdmX PPI: human Mdm2/MdmX binding inhibition; SaOS-2 split-luciferase Mdm2/MdmX complementation, luminescence; hit rate 3% among 330,000; inhibition, % at 8 µM; O15151+Q00987;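 active = inhibition of at least 50% at 8 µM in the primary screen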
Target sequence (O15151 whole entry, looked up): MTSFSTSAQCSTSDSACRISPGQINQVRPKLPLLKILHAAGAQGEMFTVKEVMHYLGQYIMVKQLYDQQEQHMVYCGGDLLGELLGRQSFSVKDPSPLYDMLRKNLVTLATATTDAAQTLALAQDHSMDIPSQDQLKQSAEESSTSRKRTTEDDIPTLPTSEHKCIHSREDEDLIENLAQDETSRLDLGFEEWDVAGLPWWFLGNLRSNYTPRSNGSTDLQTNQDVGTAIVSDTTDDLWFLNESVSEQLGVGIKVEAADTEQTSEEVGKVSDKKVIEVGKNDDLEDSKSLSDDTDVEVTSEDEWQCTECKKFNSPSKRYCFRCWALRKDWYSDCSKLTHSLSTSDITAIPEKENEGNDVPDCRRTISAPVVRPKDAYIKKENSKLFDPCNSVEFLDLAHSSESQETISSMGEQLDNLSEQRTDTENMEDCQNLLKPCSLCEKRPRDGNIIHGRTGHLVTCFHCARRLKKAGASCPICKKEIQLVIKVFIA
Target sequence (Q00987 whole entry, looked up): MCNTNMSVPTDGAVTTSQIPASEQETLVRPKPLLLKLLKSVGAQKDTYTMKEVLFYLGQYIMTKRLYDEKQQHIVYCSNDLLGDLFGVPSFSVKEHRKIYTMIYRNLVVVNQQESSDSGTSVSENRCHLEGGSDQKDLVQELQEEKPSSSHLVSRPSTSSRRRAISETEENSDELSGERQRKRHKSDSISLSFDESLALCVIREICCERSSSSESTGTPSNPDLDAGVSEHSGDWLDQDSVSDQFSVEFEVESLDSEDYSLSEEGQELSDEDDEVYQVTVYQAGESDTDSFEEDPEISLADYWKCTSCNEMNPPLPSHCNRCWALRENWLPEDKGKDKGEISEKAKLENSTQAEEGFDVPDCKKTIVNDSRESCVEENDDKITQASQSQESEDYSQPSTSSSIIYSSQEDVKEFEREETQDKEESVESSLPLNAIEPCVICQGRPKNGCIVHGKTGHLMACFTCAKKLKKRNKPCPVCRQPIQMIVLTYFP
Beta apoptosis: beta cell apoptosis inhibition. hit rate 0.8% among 300,000. protection from apoptosis, % (test concentration not listed). INS-1E cytokine-induced death, ATP luminescence, 48 h; percent of positive-control rescue, neutral wells zero;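 active = Every replicate reaches about 75%, or at least half do and their mean reaches it too, limit read from the data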;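 also: 0% = cytokine-treated negative control wells and 100% = positive control rescue; higher means more ATP so stronger rescue from cytokine killing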
Gli-Sufu block: antagonists of Gli-Sufu signaling. Sufu-KO-LIGHT fibroblasts, Gli luciferase reporter luminescence. inhibition, % at 5 µM. hit rate 0.74% among 340,000;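 active = inhibition above about 55%, limit read from the data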;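 also: 0% = DMSO-treated cells and 100% = wells with medium but no cells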
697 NFkB conf: lowers PMA/ionomycin-induced NF-kB signal in 697 B cells; shares compounds with 697 NFkB inh; 697 B-cell NF-kB luciferase, 16 h; inhibition, % at 4 µM; hit rate 35% among 2,000; in the data active = inhibition mostly above about 28%, no sharp cut-off; inactive = mostly below about 22%
The depositor's hits bear a star; i = inactive; nt = not tested or not shown.

SMILES | 697 NFkB inh | CSC inhib | Jurkat NFkB inh | Mdm2 MdmX PPI | Beta apoptosis | Gli-Sufu block | 697 NFkB conf
CC1(c2nnc(-c3cccc(Cl)c3)o2)CC(c2cccc(Cl)c2)=NO1 (centres undefined) | 37* | -15 | 33 | 27 | 1 | -12 | 37*
COc1cc(=O)n(C)c2cc(N(C)C)ccc12 | 36* | 7 | 10 | 21 | -11 | -7 | 6
O=C(Nc1nccs1)c1cc2c(s1)CCCCC2 | -307 | 2 | -39 | 33 | -1 | 8 | -356
CCOC(=O)C(=O)N/N=C/c1ccc(F)cc1 | 11 | -1 | -24 | 7 | 2 | -1 | nt
CCOc1ccc2[nH]c3c(N4CCN(c5ccccn5)CC4)ncnc3c2c1 | 45* | 47 | 0 | 33 | 14 | 44 | 27
O=C(COc1ccc([N+](=O)[O-])cc1)Nc1cc(C(=O)O)cc(C(=O)O)c1 | 8 | 0 | 0 | 6 | 2 | 3 | nt
C/C(=N\NC(=O)Cc1ccc(Cl)cc1)c1ccc(F)cc1 | -2 | -7 | -1 | 4 | -2 | -2 | nt
COc1ccc(CCNC(=O)CSc2nc(-c3ccco3)cc(C(F)(F)F)n2)cc1OC | -10 | -7 | -7 | -12 | -13 | 2 | nt
COc1ccc(C(=O)Nc2ccc(NC(=O)CSc3nnc(-c4ccncc4)n3C)cc2)cc1 | 38* | 3 | -12 | 29 | 3 | -15 | 3
O=C(NCCS(=O)(=O)N1CCN(c2cccc(Cl)c2)CC1)c1ccco1 | 35* | 0 | -8 | -10 | 3 | 6 | -10
COc1ccc(N(C)C(=O)c2cn(C)c(=O)c3cc(OC)c(OC)cc23)cc1 | 12 | 0 | 13 | 20 | 0 | -4 | nt
O=C(CCN1CCN(Cc2ccccc2)CC1)NNC(=O)Nc1cccc([N+](=O)[O-])c1 | 22 | -5 | 10 | 13 | -4 | -3 | nt
Cc1cccc(C(=O)n2c(=S)nc3cc(C)ccn32)c1 | -367 | 5 | -132 | 17 | 0 | -85 | -349
Cc1ccc(S(=O)(=O)N2CCN(c3ccc(N4CCOCC4)nn3)CC2)cc1[N+](=O)[O-] | 8 | -8 | 2 | -17 | nt | 5 | nt
C#CCN(Cc1ccccc1)S(=O)(=O)C=C | 36* | 16 | 7 | 31 | -13 | -2 | 30*
O=C(O)C/C(=C\c1cccc(NC(=O)c2ccccc2Cl)c1)c1nc2ccccc2s1 | 13 | -4 | -13 | -25 | 1 | -14 | nt
Nc1ncnc2c1ncn2Cc1ccccc1 | 4 | 1 | -2 | -6 | 1 | 2 | nt
CCC(Sc1nc2ccncc2[nH]1)C(=O)Nc1cc(Cl)ccc1C (centres undefined) | 3 | -4 | 0 | 27 | -8 | 3 | nt
Cc1cc(Cl)ccc1OC(C)C(=O)Nc1cnn(CCCC(=O)O)c1 (centres undefined) | 1 | 9 | 2 | -8 | 3 | -16 | nt
c1ccc(-c2cnc(-c3ccccc3)nc2)cc1 | -296 | 6 | -134 | -62 | 3 | -56 | -319
COc1ccc2cc3cc(C(=O)N4CCCCCC4)oc3nc2c1 | -266 | 27 | -136 | -169 | 3 | -18 | -244
COc1ccccc1C1CCCN1Cc1nc(-c2cc3c(cc2Cl)OCO3)oc1C (centres undefined) | -16 | 0 | -3 | 22 | 12 | 34 | nt
COC(=O)C1=Cc2cc(OC)cc([N+](=O)[O-])c2OC1N1CCOCC1 (centres undefined) | 1 | -20 | 5 | 1 | -7 | 3 | nt
Cc1ccc(C(=O)C(C)OC(=O)c2ccccc2[N+](=O)[O-])cc1 (centres undefined) | -271 | -8 | -115 | -87 | 1 | -81 | -210
Cc1nc(/C=C/c2ccccc2)[nH]c(=O)c1-c1ccccc1 | -254 | 46 | 6 | -10 | 14 | -106 | -163
SMILES | 697 NFkB inh | CSC inhib | Jurkat NFkB inh | Mdm2 MdmX PPI | Beta apoptosis | Gli-Sufu block | 697 NFkB conf
Cc1ccc2c(CC(=O)Nc3cccc(S(=O)(=O)N4CCOCC4)c3)coc2c1 | 6 | -19 | 3 | 14 | -3 | -3 | nt
O=C(N/N=C/c1cccnc1)c1cc(-c2ccccc2OCc2ccccc2)n[nH]1 | 35* | 45 | 22 | 22 | 1 | 12 | 26*
CC1([N+](=O)[O-])COC(c2cccc3ccccc23)OC1 (centres undefined) | nt | nt | nt | nt | nt | 9 | nt
O=C(CSc1nnc(CNC(=O)c2cccs2)o1)Nc1cccc(Cl)c1 | 8 | -3 | 7 | 16 | -14 | 3 | nt
COc1ccccc1OCCn1cc(/C=C(\C#N)C(=O)NCc2ccco2)c2ccccc21 | 23 | 3 | 2 | 23 | -10 | 2 | nt
Cc1c(NC(=O)/C=C/c2cn(-c3ccccc3)nc2-c2ccccc2)c(=O)n(-c2ccccc2)n1C | 35* | -2 | 18 | 38 | 1 | -10 | 28*
Cc1[nH]nc(C(=O)NN=Cc2ccccc2Cl)c1N=NN(C)C | nt | nt | nt | nt | nt | -25 | nt
CCOc1ccccc1NC(=O)c1ccc2nc[nH]c2c1 | 7 | -2 | -9 | 9 | -8 | 17 | nt
O=C(Nc1ccccc1)Nc1nnc(Cc2ccc(F)cc2)s1 | 6 | 42 | -11 | 7 | 2 | 5 | nt
Cc1cccc(NC(=O)CCNS(=O)(=O)c2ccc3[nH]c(=O)oc3c2)c1 | 5 | -7 | -6 | -2 | -2 | -8 | nt
COc1cc(C2=NOC(C(=O)NCc3cccnc3)C2)cc(OC)c1OC (centres undefined) | -7 | -13 | -4 | -4 | 0 | 21 | nt
Cc1ccc(-c2nnc(Nc3ccccc3)o2)cc1 | -303 | 32 | -59 | -2 | 9 | -72 | -366
Cc1c(C(=O)OCCOc2ccccc2)[nH]c2c1C(=O)CCC2 | -331 | 7 | -83 | -42 | 13 | -71 | -380
O=C1CC(C(=O)Nc2cccc(F)c2)n2c(nc3ccccc32)N1 (centres undefined) | 35* | -9 | -2 | 1 | 1 | 0 | -6
O=C(c1cc(Cl)ccc1OCc1ccccc1)N1CCOCC1 | -22 | -2 | 3 | -22 | -4 | -8 | nt
CC(=O)Nc1ccc(NC(=O)CSc2nc3[nH]ncc3c(=O)n2-c2ccccc2)cc1 | -12 | 3 | 15 | -3 | nt | -9 | nt
c1ccc(C[C@H]2CN=C(Nc3ccccc3)N2CCC2CCCC2)cc1 | -28 | 18 | -2 | 45 | 9 | 24 | nt
O=C(O)c1ccccc1N/N=C\c1ccnc2ccccc12 | -262 | 35 | -61 | -31 | 0 | 2 | -97
Cc1nnc2ccc(-c3ccc(NC(=O)Cc4cccs4)cc3)nn12 | 36* | -11 | 1 | 39 | 0 | 11 | 22
COc1cc(/C=C2\SC(=Nc3ccccc3OC)NC2=O)ccc1O | 4 | 58 | -5 | 41 | 23 | 5 | nt
COC(=O)c1ccccc1NC(=O)CSc1nncn1-c1cccnc1 | 13 | -11 | -3 | 2 | -6 | 4 | nt
O=C(Nc1ncccc1O)c1ccc(S(=O)(=O)Nc2ccccc2)cc1 | -402 | 37 | 12 | 47 | nt | 44 | -359
Cc1ccc(C(=O)Nc2ccc3ccccc3c2)cc1 | -368 | 21 | -112 | -53 | 3 | -166 | -447
CCOc1ccccc1-n1nnnc1SCC(=O)N1CCCC1=O | 5 | -18 | 13 | 18 | -3 | 8 | nt
